The results in this text go back to PubChem BioAssay (Tox21).

Several values for one entry are separate records, joined by “and”; a condition that tells them apart may be missing. Equal entries are not always repeated. Values without a mark were called inactive. Results filed as inconclusive are left out. Activity calls are given as the source filed them. Calls come from the whole dose curve; as a rule, active = well fitted curve in the direction sought with a large enough effect in the repeat runs; inconclusive = weak or mixed curves; inactive = no such curve, though single readings can be large; an effect the other way counts as inactive or inconclusive.

Test [1] can be described thus: A CellTox Green Cytotoxicity Assay to monitor cytotoxicity in HEK293 cells - 32 hour (AID 1224881). Note: nearly all actives have a fitted effect of over 40% in size. Note: potency is the fitted concentration of half-maximal effect. The method, boiled down: (§1)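 Real-time, in one plate: 600 HEK293 cells/well with dead-cell DNA dye, pinned compound after 5 h, 37 C incubation over 40 h; viable cells give no appreciable fluorescence.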
Test [2] in a line: A CellTox Green Cytotoxicity Assay to monitor cytotoxicity in HepG2 cells - 0 hour (AID 1224882). Note: nearly all actives have a fitted effect of over 35% in size. The method, boiled down:
(§2)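 Cytotoxicity was tracked as dead-cell DNA fluorescence in HepG2 cells treated with test compounds at 37 C; each time-point value comes from one kinetic series spanning 0, 8, 16, 24, 32 and 40 h.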

Test [3] is described as follows: A CellTox Green Cytotoxicity Assay to monitor cytotoxicity in HepG2 cells - 32 hour (AID 1224883). Note: nearly all actives have a fitted effect of over 50% in size. Note: potency is the fitted concentration of half-maximal effect. Summed up:
as §2

Test [4] can be described thus: A CellTox Green Cytotoxicity Assay to monitor cytotoxicity in HEK293 cells - 8 hour (AID 1224884). Note: nearly all actives have a fitted effect of over 35% in size. The method, boiled down:
as §1

Test [5] is described as follows: qHTS RealTime-Glo MT Cell Viability Assay in HepG2 cells - 16 hour (AID 1224885). Note: nearly all actives have a fitted effect of over 50% in size. Note: potency is the fitted concentration of half-maximal effect. The method, boiled down: (§3)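 HepG2 cells (600/well) were dispensed with RealTime-Glo reagents, incubated 5 h at 37 °C, then treated with compounds in DMSO for up to 40 h. Nonlytic NanoLuc luminescence reflecting viable cells was read at each stated time point.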
The nature of test [6]: qHTS RealTime-Glo MT Cell Viability Assay in HEK293 cells - 24 hour (AID 1224886). Note: nearly all actives have a fitted effect of over 50% in size. Note: potency is the fitted concentration of half-maximal effect. Summed up:
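HEK293 cells seeded with NanoLuc/prosubstrate reagent, rested 5 h at 37 C, then dosed and kept at 37 C up to 40 h. Nonlytic real-time luminescence from viable cells read at 0, 8, 16, 24, 32 and 40 h.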

Test [7] in a line: qHTS RealTime-Glo MT Cell Viability Assay in HEK293 cells - 8 hour (AID 1224887). Note: nearly all actives have a fitted effect of over 50% in size. Note: potency is the fitted concentration of half-maximal effect. The method, boiled down: (§4)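 Kinetic, non-lysing viability readout. Seed HEK293 (600/well) with reagent, incubate 5 h at 37 C/5% CO2, pin 23 nL compound in DMSO, incubate at 37 C, read luminescence at 0, 8, 16, 24, 32, 40 h.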
The nature of test [8]: A CellTox Green Cytotoxicity Assay to monitor cytotoxicity in HEK293 cells - 16 hour (AID 1224888). Note: nearly all actives have a fitted effect of over 35% in size. Summed up:
as §1

Test [9] can be described thus: qHTS RealTime-Glo MT Cell Viability Assay in HepG2 cells - 0 hour (AID 1224889). Note: nearly all actives have a fitted effect of over 50% in size. Note: potency is the fitted concentration of half-maximal effect. Summed up: as §3
Test [10] is described as follows: qHTS RealTime-Glo MT Cell Viability Assay in HEK293 cells - 0 hour (AID 1224880). Note: nearly all actives have a fitted effect of over 45% in size. Note: potency is the fitted concentration of half-maximal effect. Summed up: as §4

On to `CCOC(=O)[C@@H](C)Oc1ccc(Oc2nc3ccc(Cl)cc3o2)cc1`, for which the Potency result in test [1], in test [2], in test [3], in test [4], in test [8] and in [9] was “inactive” in each case. The Potency in test [5] was 8.71 µM (active); in test [6], 21.9 µM (active); in test [7], 21.9 µM (active).

`O=C1NCCN1`: the Potency entry in test [10], in [2], in test [3], in [4], in [5] and in test [6] was “inactive” each time. For the same compound, the Potency result in [7] and in test [9] was “inactive” throughout.

For `CC(=O)CC(c1ccc([N+](=O)[O-])cc1)c1c(O)c2ccccc2oc1=O` (stereo not given), the Potency entry in [1], in test [2], in test [3], in [4], in test [5] and in [6] was “inactive” throughout. The Potency entry in test [7], in test [8] and in test [9] was “inactive” each time.

`CC(=O)OCC(=O)[C@H]1CC[C@H]2[C@@H]3CCC4=CC(=O)CC[C@]4(C)[C@H]3CC[C@]12C`: the Potency in test [10] is 9.52 µM (active). In addition, the Potency result in test [2], in test [3], in test [4], in [5] and in [8] was “inactive” in each case.

Turning to `COC(=O)CC(=O)C(C)(C)C`, the Potency entry in test [1], in test [2], in test [3], in test [4], in test [5] and in test [6] was “inactive” in each case. Moreover, the Potency entry in test [7], in test [8] and in [9] was “inactive” in each case.

In the case of `C/C=C/C=C/CCCCCCCO`, the Potency entry in [10], in [2], in test [3], in test [4], in test [5] and in test [6] was “inactive” each time. Moreover, the Potency result in test [8] is “inactive”. Moreover, in test [9], the Potency is 13.8 µM (active).

Consider `CCC(Cc1ccccc1)(C(=O)c1ccc(N2CCOCC2)cc1)N(C)C` (stereo not given), for which the Potency entry in test [1], in test [2], in [3], in test [4], in test [5] and in test [8] was “inactive” in each case.

For the compound `CC1=CC(O)CC(C)(C)C1` (stereo not given), the Potency entry in test [2], in test [3], in test [4], in test [5], in [6] and in [7] was “inactive” throughout. Further, the Potency result in test [8] and in test [9] was “inactive” in each case.

Consider `C/C=C(\C)C(=O)OCCC(C)CCC=C(C)C` (stereo not given), for which the Potency result in test [1], in test [3], in [4], in [5], in test [6] and in test [7] was “inactive” in each case. Moreover, the Potency entry in [8] and in [9] was “inactive” throughout.

In the case of `Cc1nccn1-c1ccc(Sc2cccc(C3(C(N)=O)CCOCC3)c2)cc1`, the Potency result in test [1], in test [2], in test [4], in [8] and in test [9] was “inactive” each time. Moreover, in test [6], the Potency is 1.38 µM (active).

In the case of `CCCCN(CCCC)C(=S)SSC(=S)N(CCCC)CCCC`, the Potency entry in test [1], in [2], in test [4], in [5], in test [8] and in test [9] was “inactive” throughout. For the same compound, the Potency in [6] was 48.5 µM (active); in test [7], 34.3 µM (active).

Consider `N#C[C@@H]1C[C@@H]2C[C@@H]2N1C(=O)[C@@H](N)C12CC3CC(CC(O)(C3)C1)C2`, for which the Potency entry in [1], in [2], in test [4], in [5], in test [6] and in test [7] was “inactive” in each case. Further, the Potency entry in test [8] and in test [9] was “inactive” each time.

Consider `CCCC1C(CC)=CC(CC)=CN1c1ccccc1` (stereo not given), for which the Potency result in test [1], in test [2], in test [3], in test [4], in test [5] and in [8] was “inactive” each time. Besides, in test [9], the Potency result is “inactive”. In test [6], the Potency was 13.8 µM (active).

For `COc1cc2c(cc1OC)-c1cc(=Nc3c(C)cc(C)cc3C)n(C)c(=O)n1CC2`, the Potency result in [1], in test [2], in [4], in [5], in test [6] and in [7] was “inactive” in each case. In addition, the Potency result in test [8] and in test [9] was “inactive” each time.

Regarding `O=C(N[C@@H](c1ccccc1)[C@@H]1CCCCN1)c1cccc(C(F)(F)F)c1Cl`, the Potency result in test [2], in test [4], in test [8] and in test [9] was “inactive” throughout. Also, the Potency in test [6] was 24.5 µM (active).

Turning to `CCN(CC)CCNC(=O)c1ccc(NC(C)=O)cc1`, the Potency result in [1], in test [2], in [3], in test [4], in [5] and in test [6] was “inactive” throughout. For the same compound, the Potency result in test [8] and in test [9] was “inactive” throughout.

Regarding `COCc1c(C(C)C)nc(C(C)C)c(/C=C/[C@@H](O)C[C@@H](O)CC(=O)O)c1-c1ccc(F)cc1`, the Potency entry in [1], in test [2], in test [4] and in test [8] was “inactive” each time. For the same compound, the Potency in test [3] is 338 nM (active) and 4.84 µM (active).

`CC1=C(C=O)C(C)(C)CCC1`: the Potency entry in test [2], in [3], in test [4], in test [5] and in test [9] was “inactive” each time.

Consider `COc1cc2ncnc(Nc3ccc(F)c(Cl)c3)c2cc1OCCCN1CCOCC1`, for which the Potency result in test [4] and in test [8] was “inactive” throughout. In addition, the Potency was 9.52 µM (active) in [6] and 10.7 µM (active) in test [7].

For the compound `CN(C)CCOC1=Cc2ccccc2Sc2ccc(Cl)cc21`, the Potency result in test [2], in test [4], in test [6], in test [7] and in test [8] was “inactive” throughout. Also, the Potency in [3] is 23.9 µM (active).

For `CNCCCC1c2ccccc2C=Cc2ccccc21`, the Potency result in [2], in test [4], in test [7] and in test [8] was “inactive” throughout.

In the case of `CO[C@H]1C=CO[C@@]2(C)Oc3c(C)c(O)c4c(O)c(c5c(c4c3C2=O)=NC2(CCN(CC(C)C)CC2)N=5)NC(=O)/C(C)=C\C=C/[C@H](C)[C@H](O)[C@@H](C)[C@@H](O)[C@@H](C)[C@H](OC(C)=O)[C@@H]1C`, the Potency entry in test [1], in test [2], in test [4], in [8] and in test [9] was “inactive” throughout. Also, the Potency in test [6] was 38.1 µM (active).

In the case of `CC(=O)OCC(=O)[C@@]12OC(C)(C)O[C@@H]1C[C@H]1[C@@H]3C[C@H](F)C4=CC(=O)C=C[C@]4(C)[C@@]3(F)[C@@H](O)C[C@@]12C`, the figures for the Potency in test [1] and in test [9] were 26.8 µM (active) and 2.68 µM (active), respectively. Also, the Potency entry in test [2], in test [3], in test [4], in test [5], in [6] and in test [8] was “inactive” throughout.

For the compound `O=C(N/N=C/c1ccc([N+](=O)[O-])o1)c1ccc(O)cc1`, the Potency result in test [2], in [4], in test [8] and in [9] was “inactive” in each case.

For the compound `CCCCCCCC/C=C\CCCCCCCC(=O)OC(CO)CO`, the Potency entry in [1], in test [2], in test [3], in test [4], in [5] and in test [6] was “inactive” in each case. Further, the Potency entry in test [8] and in [9] was “inactive” throughout.

Take `CC(=O)[C@H]1CC[C@H]2[C@@H]3C[C@H](C)C4=CC(=O)CC[C@]4(C)[C@H]3[C@@H](O)C[C@]12C`: the Potency entry in test [1], in test [4], in [5], in test [7] and in [8] was “inactive” each time.

With `c1cc[c]([Bi]([c]2ccccc2)[c]2ccccc2)cc1`, the Potency result in test [1], in test [2], in test [4], in test [5], in [7] and in test [8] was “inactive” each time. In test [9], the Potency result is “inactive”.

As for `C(=C\c1ccccc1)/CN1CCN(C(c2ccccc2)c2ccccc2)CC1`, the Potency entry in test [1], in [2], in test [4], in test [5], in test [8] and in [9] was “inactive” in each case.
